# Test results as given in the OligoGym collection.
# Target: SLIT1
# Assay: pooled miR-30 sensor sort-seq; sequence = guide strand
# Conditions: shRNA
# Also: reference of the scale not given here.
row,Sequence,sensor-assay potency score (higher = more potent)
1,TTGTGGATGCAGCTGATGCGGT,-0.921
2,TTGCTCACACAGCTCGCCCGAA,-0.836
3,TTGACATGGGTTCAGATCCGGA,-1.04
4,TTGCAGGTCAGTGAACTGCAGG,-1.32
5,TTGCTTAAGGAACTGATCTTGT,-0.323
6,TGAAGGTAGACAGCTGTCCCGG,-1.03
7,TTCAATCGCAGTTCTGCCGTGG,0.209
8,TTCAATTTCTGACACCTTGTTG,-0.171
9,TTGAGGATCTGCCACAGGCGGA,-1.35
10,TTGACACTGAGCAACTTCTCAC,-0.268
11,TTCTTGCTCTTGATCTGCCCGA,-0.859
12,TAAGTTTTTTAAACATCCCAGT,-1.01

# Target: SLITRK3
# Assay: as above
# Conditions: shRNA
row,Sequence,sensor-assay potency score (higher = more potent)
1,TTGCACATTTGGGTAACCGGGT,-0.695
2,TTATCCACAACATCCTTCCTCT,0.0957
3,TTCTCATTGAGGTCTATCTGGA,-0.877
4,TTTCTCGTAGGTCCTTTCCATG,-1.36
5,TTCATGTAGATATAGTCTCTTT,-0.676
6,TTGATGTGCAAATTACAGGTAC,-0.245
7,AATGACATTGTAATCTGCCTGC,0.274
8,TCTTTTTCCAGCAAGGTCCGGT,-0.176
9,TTGAACTCAAAGTACAAGTAGT,-0.338
10,TTAACTTCACAGTAGCATGGAT,-0.128
11,TAAAAAAGAACCTTTAACCTAT,0.15
12,TTGCAGTTGACAGTCAAGCCAA,-0.544

# Target: SLITRK5
# Assay: as above
# Conditions: shRNA
row,Sequence,sensor-assay potency score (higher = more potent)
1,TAATACAGTGTGACACCTCTGC,0.818
2,TAGTCAGAAATAAGTCTCCTTG,-0.638
3,TTCCAGACTGAATCTCGCGGAT,-0.818
4,AACATTGCTACCTAGATGCAAA,-1.34
5,TCGCTCTGGTTCTTCTTCCTGC,-1.1
6,TACAGTGTGACACCTCTGCAAA,-1.11
7,TACATCTGAATAGTCAGGGCAC,0.215
8,TACAGCAAACGCTAGAGTCTGC,-0.49
9,TTATTCAAGAATAGCAGCTGGA,-0.212
10,TAATTGACAAACTCATTGGGAT,0.191
11,TTGGATGAGTGACTTCAGCTGG,0.319

# Target: SLMAP
# Assay: as above
# Conditions: shRNA
row,Sequence,sensor-assay potency score (higher = more potent)
1,TAATTCTCTTAATTCTTCCTGA,0.412
2,TATTCTTGTACTTCTGCTGTTT,-0.0967
3,TTTAATGTTATAAATAATCTGG,-0.423
